# Reference: PubChem BioAssay (Tox21)
# Where “and” joins values, the source holds several entries; their conditions need not be identical. Equal values may be shown once. Results filed as inconclusive are left out. Where a call stands in place of a potency, no number is given. Calls of active or inactive are those of the source. Unless noted, the call rests on the fitted dose curve; in most records, active means well fitted curve in the direction sought with a large enough effect in the repeat runs; inconclusive means weak or mixed curves; inactive means no such curve, though single readings can be large; an effect the other way counts as inactive or inconclusive.
# Columns and labels:
# [1] = qHTS assay to identify small molecule antagonists of the thyroid receptor (TR) signaling pathway - cell viability counter screen (AID 743064); further: nearly all actives have a fitted effect of over 50% in size; further: potency means the concentration at half of the fitted maximal effect
# How it was run: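 Same-well viability check: GH3.TRE-Luc cells stimulated with 1 nM T3 alongside test compound for 23.5 h, followed by CellTiter-Fluor fluorescence.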
# [2] = test system: thyroid hormone receptor (rat, GH3 cells); test: qHTS assay to identify small molecule agonists of the thyroid receptor (TR) signaling pathway (AID 743066; calls by dose curve)
# [3] = target: Estrogen receptor (Homo sapiens) (UniProt P03372); test: qHTS assay to identify small molecule antagonists of the estrogen receptor alpha (ER-alpha) signaling pathway (AID 743069; active means well fitted curve in the direction sought with a large enough effect in the signal ratio in the repeat runs, not every such curve was filed as active; the % refers to the signal ratio)
# Sequence of Estrogen receptor (Homo sapiens) (P03372 whole entry, looked up): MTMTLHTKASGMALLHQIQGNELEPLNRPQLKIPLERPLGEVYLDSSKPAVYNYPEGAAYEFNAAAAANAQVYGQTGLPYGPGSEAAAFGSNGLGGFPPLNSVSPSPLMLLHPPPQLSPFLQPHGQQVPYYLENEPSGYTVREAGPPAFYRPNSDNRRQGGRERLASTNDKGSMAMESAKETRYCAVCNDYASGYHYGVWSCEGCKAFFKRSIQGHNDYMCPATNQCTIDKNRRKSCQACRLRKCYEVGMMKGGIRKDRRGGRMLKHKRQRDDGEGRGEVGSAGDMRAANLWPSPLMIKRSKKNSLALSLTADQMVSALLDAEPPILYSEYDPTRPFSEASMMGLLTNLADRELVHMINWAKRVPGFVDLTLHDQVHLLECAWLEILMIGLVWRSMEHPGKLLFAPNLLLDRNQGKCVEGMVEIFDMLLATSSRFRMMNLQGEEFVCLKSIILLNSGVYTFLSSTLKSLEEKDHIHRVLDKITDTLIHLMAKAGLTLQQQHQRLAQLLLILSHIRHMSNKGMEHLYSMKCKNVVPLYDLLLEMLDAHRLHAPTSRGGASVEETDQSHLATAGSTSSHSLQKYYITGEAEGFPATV
# How it was run: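 Screening used a UAS-driven beta-lactamase reporter integrated into HEK293 cells expressing ER-alpha, stimulated with 17beta-estradiol alongside test compounds over 18 hr at 37C; signal came from LiveBLAzer B/G FRET fluorescence.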
# [4] = qHTS assay to identify small molecule antagonists of the estrogen receptor alpha (ER-alpha) signaling pathway - cell viability counter screen (AID 743074; calls by dose curve; further: nearly all actives have a fitted effect of over 45% in size)
# [5] = target: Estrogen receptor (Homo sapiens) (UniProt P03372); test: qHTS assay to identify small molecule agonists of the estrogen receptor alpha (ER-alpha) signaling pathway (AID 743075; calls by dose curve)
# [6] = target: Estrogen receptor (Homo sapiens) (UniProt P03372); test: qHTS assay to identify small molecule agonists of the estrogen receptor alpha (ER-alpha) signaling pathway using the BG1 cell line (AID 743079); further: nearly all actives have a fitted effect of over 20% in size; further: potency means the concentration at half of the fitted maximal effect
# [7] = qHTS assay to identify small molecule antagonists of the estrogen receptor alpha (ER-alpha) signaling pathway using the BG1 cell line - cell viability counter screen (AID 743081);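 further: compound given together with 17beta-estradiol as the ER stimulus; series mostly up to about 70 µM; nearly all actives have a fitted effect of over 45% in size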
# Aromatase (Homo sapiens) = Aromatase (Homo sapiens) (UniProt P11511); test: qHTS assay to identify aromatase inhibitors (AID 743083); further: series mostly up to about 70 µM; nearly all actives have a fitted effect of over 55% in size
# Sequence of Aromatase (Homo sapiens) (P11511 whole entry, looked up): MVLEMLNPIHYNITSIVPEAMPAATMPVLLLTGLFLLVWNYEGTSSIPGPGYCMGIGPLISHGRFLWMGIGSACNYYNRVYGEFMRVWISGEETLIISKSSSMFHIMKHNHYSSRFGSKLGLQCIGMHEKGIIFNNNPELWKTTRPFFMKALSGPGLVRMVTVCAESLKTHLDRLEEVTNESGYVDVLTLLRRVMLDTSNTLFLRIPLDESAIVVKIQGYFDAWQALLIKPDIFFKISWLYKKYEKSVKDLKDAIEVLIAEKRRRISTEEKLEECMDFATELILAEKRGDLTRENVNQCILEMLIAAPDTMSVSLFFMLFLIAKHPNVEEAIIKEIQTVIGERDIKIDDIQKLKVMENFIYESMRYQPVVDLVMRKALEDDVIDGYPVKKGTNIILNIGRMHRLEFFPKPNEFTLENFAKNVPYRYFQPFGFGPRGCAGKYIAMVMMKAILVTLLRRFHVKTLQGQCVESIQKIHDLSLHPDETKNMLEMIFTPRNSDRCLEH
# [8] = qHTS assay to identify small molecule antagonists of the thyroid receptor (TR) signaling pathway (AID 743065); further: series mostly up to about 70 µM; nearly all actives have a fitted effect of over 55% in size
# How it was run: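 GH3.TRE-Luc rat pituitary cells carrying two TR response elements driving luciferase were plated for 4 h, given compound plus 1 nM T3 (final), and incubated 23.5 h at 37 C. ONE-Glo luminescence measured reporter inhibition; CellTiter-Fluor fluorescence tracked cytotoxicity.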
# [9] = qHTS assay to identify small molecule antagonists of the estrogen receptor alpha (ER-alpha) signaling pathway using the BG1 cell line (AID 743080; calls by dose curve; further: series mostly up to about 70 µM; nearly all actives have a fitted effect of over 25% in size)
# How it was run: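 Antagonist mode: compounds in DMSO were pinned onto BG1-Luc-4E2 cells alongside 17beta-estradiol agonist, incubated 21.5 h, and ERE-driven luciferase measured with ONE-Glo. Cytotoxicity was multiplexed using CellTiter-Fluor fluorescence.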
Structure (SMILES),Potency [1],Potency [2],Potency [3],outcome [4],Potency [5],Potency [6],Potency [7],Potency (Aromatase (Homo sapiens)),Potency [8],Potency [9]
CCN(CC)c1ccc(C(=O)c2ccccc2C(=O)O)c(O)c1,inactive,inactive,inactive,inactive,inactive,17.3 µM (active) and 43.3 µM (active),inactive,inactive,–,–
OCCOCCN1CCN(C2=Nc3ccccc3Sc3ccccc32)CC1,–,inactive,–,inactive,–,–,inactive,–,–,–
C=C(C)C(=O)OCCOCCOCCOC(=O)C(=C)C,inactive,inactive,–,inactive,–,–,inactive,inactive,–,–
CCCCCC1=CCCC1=O,–,inactive,inactive,inactive,inactive,inactive,inactive,inactive,inactive,inactive
NNc1nncc2ccccc12,–,–,–,inactive,–,–,inactive,inactive,–,–
C=CCNC(N)=S,inactive,inactive,–,inactive,–,–,inactive,inactive,–,–
CCCCCC(N)=O,inactive,inactive,–,inactive,–,–,inactive,inactive,–,–
CCCCCCCCCCCCc1ccccc1,inactive,–,–,inactive,–,–,inactive,inactive,–,–
CC1=C(C)S(=O)(=O)CCS1(=O)=O,inactive,inactive,inactive,inactive,inactive,inactive,inactive,inactive,–,inactive
CCCSc1ccc2nc(NC(=O)OC)[nH]c2c1,452 nM (active),–,–,inactive,–,–,inactive,inactive,–,–
O=C(O)c1ccc(C(=O)O)cc1,inactive,inactive,–,inactive,–,–,inactive,inactive,–,–
CCCCCCCCC/C=C/CC1CC(=O)OC1=O (stereo not given),inactive,inactive,–,inactive,–,–,inactive,–,–,–
OCCOCCOCCO,inactive,–,inactive,inactive,inactive,inactive,inactive,inactive,–,inactive
C=C(C)C(=O)O[C@H]1C[C@@H]2CC[C@@]1(C)C2(C)C,inactive,inactive,inactive,inactive,inactive,inactive,inactive,inactive,–,inactive
O=C(O)[C@H](O)[C@@H](O)[C@H](O)[C@H](O)CO,inactive,inactive,–,inactive,–,–,inactive,inactive,–,–
O=C(O)CCCC[C@@H]1SC[C@@H]2NC(=O)N[C@@H]21,inactive,inactive,inactive,inactive,inactive,inactive,inactive,inactive,–,inactive
CC1CCC2CC1C2(C)C (stereo not given),inactive,inactive,–,inactive,–,–,inactive,inactive,–,–
O=C(Oc1ccccc1)c1ccccc1,inactive,inactive,–,inactive,–,–,inactive,inactive,–,–
